Compound activity: PubChem, National Center for Advancing Translational Sciences (NCATS)
Rows were chosen to be rich in hits. Some 11% of all compounds tested hit in one or more screens of this group.
HPGD block: blocks human HPGD enzyme activity; P15428; purified HPGD, NADH fluorescence kinetic, PGE2 substrate; Potency, µM, hits mostly inhibitors; hit rate 4.3% among 150,000; AID 894; active means well fitted inhibition curve with a large enough effect, not every such curve was filed as active; inconclusive means small, poorly fitted or top-dose-only effect, or another doubt; inactive means no such curve, though single readings can be large or run the other way
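20 nM HPGD preincubated 15 min at room temperature with compound in 50 mM Tris-HCl pH 8, 0.01% Tween 20. Started with 1 mM NAD+ and 30 uM prostaglandin E2; NADH fluorescence (360/450 nm) read 5 times over 30-s intervals, last minus first.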
IMPase inh: cell-permeable inhibitors of inositol monophosphatase (IMPase) | CHO-M1 cells, IP1 accumulation, HTRF TR-FRET ratio | inhibition (IP1 accumulation), % at 46.1 µM | 120,000 tested, under 10 active | AID 901; active means well fitted curve in the direction sought with a large enough effect in the signal ratio, not every such curve was filed as active; inconclusive means small, poorly fitted or top-dose-only effect, or a change in a side signal; inactive means no such curve, though single readings can be large or run the other way; the % refers to the signal ratio;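 further: cells stimulated with carbachol in lithium chloride buffer; higher means more IMPase inhibition seen as more IP1 and lower FRET ratio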
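Seeded CHO-M1 cells were dosed with compound at up to 46 uM, stimulated with carbachol for 30 min, then lysed in IP-One detection reagents. Higher IP1 lowers the TR-FRET signal.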
12-hLO inh: 12-hLO (ALOX12) enzyme inhibition; P18054; AID 1452; hit rate 0.12% among 150,000; Potency, µM (top dose mostly 57.1 µM), most hits filed as inhibitors; purified 12-hLO, xylenol orange hydroperoxide absorbance; further: nearly all actives have a fitted effect of over 55% in size
Target sequence (P18054 whole entry, looked up): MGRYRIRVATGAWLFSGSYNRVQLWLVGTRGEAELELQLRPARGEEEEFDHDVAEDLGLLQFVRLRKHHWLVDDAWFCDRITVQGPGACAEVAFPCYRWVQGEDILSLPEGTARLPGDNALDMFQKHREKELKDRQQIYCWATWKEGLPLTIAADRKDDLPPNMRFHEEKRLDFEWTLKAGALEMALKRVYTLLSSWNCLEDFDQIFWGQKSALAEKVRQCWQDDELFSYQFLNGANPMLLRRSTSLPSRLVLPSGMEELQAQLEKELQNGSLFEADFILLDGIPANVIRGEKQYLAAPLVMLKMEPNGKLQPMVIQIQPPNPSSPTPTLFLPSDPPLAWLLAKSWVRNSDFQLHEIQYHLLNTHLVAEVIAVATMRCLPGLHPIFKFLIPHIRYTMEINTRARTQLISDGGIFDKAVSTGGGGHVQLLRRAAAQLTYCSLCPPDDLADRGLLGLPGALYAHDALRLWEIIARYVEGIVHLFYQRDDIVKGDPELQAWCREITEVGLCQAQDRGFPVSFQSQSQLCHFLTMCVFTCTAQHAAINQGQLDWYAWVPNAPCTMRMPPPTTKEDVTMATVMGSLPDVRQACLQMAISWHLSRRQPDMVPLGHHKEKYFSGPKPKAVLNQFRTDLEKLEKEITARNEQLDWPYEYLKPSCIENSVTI
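150 nM 12hLO, 25 mM Hepes pH 7.0 + 0.01% Triton X-100; cpd preinc 15 min RT; 40 uM arachidonic acid, 30 min RT; Fe-XO 30 min; A573/A405 ratio as read-out.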
IMPase Li cell: membrane-permeable IMPase blocker, potentiated with lithium. Potency, µM (top dose mostly 59.4 µM), hits mostly inhibitors. CHO-M1 cells, IP1 TR-FRET (IP-One), carbachol + lithium. hit rate 0.35% among 210,000. AID 1457;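 further: IP1 builds up when IMPase is blocked and the TR-FRET signal falls; nearly all actives have a fitted effect of over 50% in size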
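Concentration–response in CHO-M1 cells, lithium-potentiated; 30 min at 37C. IP1 detected by competitive TR-FRET after 10 min lysis at RT. Hill-fitted AC50.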
PNC assembly inh: blocks assembly of the perinucleolar compartment | activity change (PNC), negative = inhibition, % at 10 µM | PC3M PTB-GFP, PNC prevalence imaging, 16 h; active compounds read low | AID 2417 | hit rate 3.1% among 140,000;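 active means readout at or below -70, meaning at least 70% loss of cells showing the perinucleolar compartment, a nuclear body marking cancer cells; inconclusive means readout between -30 and a set limit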
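PC3M cells stably expressing PTB-GFP, 750–1000 cells/well, treated 16 h at 37 °C with compound (23 nl of library stock), in duplicate. After paraformaldehyde fixation and Hoechst stain, imaged at 20x; PNC prevalence scored by image analysis.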
ALDH1A1 inh: ALDH1A1 (human) enzyme inhibition; AID 1030; Purified ALDH1A1, NADH fluorescence, propionaldehyde substrate; Potency, µM (top dose mostly 75.3 µM), usual class: inhibitors; P00352; hit rate 7.3% among 220,000; active means well fitted inhibition curve with a large enough effect, not every such curve was filed as active; inconclusive means small, poorly fitted or top-dose-only effect, or another doubt; inactive means no such curve, though single readings can be large or run the other way
Each line names hits and unclear results; the compound was inactive in the other large screens. Unless noted, the call rests on the fitted dose curve; in most records, active means well fitted curve in the direction sought with a large enough effect; inconclusive means small, poorly fitted or top-dose-only effect, or another doubt; inactive means no such curve, though single readings can be large; an effect the other way counts as inactive or inconclusive.

COc1ccc(-c2nc3ccccc3c(=O)n2CCOc2ccccc2C)cc1	PNC assembly inh -121, ALDH1A1 inh inconclusive (no result: IMPase inh)
O=C(COC(=O)/C=C/C(=O)OCC(=O)NC12CC3CC(CC(C3)C1)C2)NC12CC3CC(CC(C3)C1)C2	ALDH1A1 inh 4µM
C=CCN=C1SCC(=O)N1S(=O)(=O)c1ccc(C)cc1	ALDH1A1 inh inconclusive
COCCNC(=O)C(c1ccc(C)o1)N(C(=O)C(=O)NC1CCCCC1)c1ccc(F)cc1 (centres undefined)	none (no result: HPGD block, IMPase inh, 12-hLO inh, PNC assembly inh)
NC(=O)c1c(NC(=O)C2CCCO2)sc2c1CCCC2 (centres undefined)	HPGD block 8.9µM, PNC assembly inh inconclusive, ALDH1A1 inh inconclusive
CC(C)CC1C(C#N)=C(N)SC(N)=C1C#N	HPGD block 32µM, IMPase Li cell inconclusive, PNC assembly inh inconclusive, ALDH1A1 inh 3.5µM
CCC(Sc1nnnn1-c1ccccc1)C(=O)NC(C)c1ccccc1 (centres undefined)	PNC assembly inh inconclusive, ALDH1A1 inh inconclusive
COCCCNC(=O)COc1ccc(Br)cc1Cl	PNC assembly inh -90 (no result: IMPase inh)
O=C(O)COc1cccc(-c2ocnc2-c2nc(-c3ccccc3)c(-c3ccccc3)o2)c1	HPGD block inconclusive, ALDH1A1 inh inconclusive (no result: PNC assembly inh)
O=C(O)Cn1cccc1C(=O)c1ccccc1	12-hLO inh inconclusive, PNC assembly inh inconclusive, ALDH1A1 inh 14.1µM
CCOC(=O)c1ccc(N=c2sc(C(=O)OC)cc(=O)n2Cc2ccco2)cc1	PNC assembly inh inconclusive, ALDH1A1 inh 1.4µM
O=C(CN1CCOCC1)Nc1nc2ccc(Br)cc2s1	PNC assembly inh inconclusive, ALDH1A1 inh 13µM
COc1ccc(C(=O)/C(=C\c2ccco2)N2C=CC=CC2=C(C#N)C#N)cc1	HPGD block inconclusive, ALDH1A1 inh inconclusive
Cc1ccc(OC/C(O)=C(\C#N)c2nc3ccccc3s2)cc1	PNC assembly inh inconclusive (no result: IMPase inh)
O=C1c2ccccc2C(O)(O)[C@@]1(O)[C@]1(O)C(=O)c2ccccc2C1(O)O	ALDH1A1 inh 0.251µM (no result: IMPase inh, PNC assembly inh)
CCc1nnc(NC(=O)CSc2ncnc3c2cnn3-c2ccc(OC)cc2)s1	HPGD block inconclusive, IMPase Li cell 10µM, ALDH1A1 inh inconclusive
Cc1cccc(C)c1NC(=S)NCCc1ccccn1	PNC assembly inh -105 (no result: IMPase inh)
N=c1n(CCO)c2ccccc2n1CCOc1ccccc1	none
O=C(OCC(=O)N1CCN(C(=O)c2ccco2)CC1)c1cc(S(=O)(=O)Nc2ccc(Cl)cc2)ccc1O	ALDH1A1 inh 14.1µM (no result: HPGD block, IMPase inh, 12-hLO inh, PNC assembly inh)
Cc1ccc(-n2c(N)c(C(=O)N3CCN(C)CC3)sc2=S)cc1	HPGD block 11.2µM, PNC assembly inh inconclusive, ALDH1A1 inh 22.4µM
O=C(N/N=C/c1ccncc1)c1cc([N+](=O)[O-])cc([N+](=O)[O-])c1O	HPGD block 28.2µM, PNC assembly inh inconclusive, ALDH1A1 inh inconclusive
Oc1c(Br)cc(Br)cc1-c1nc2ccccc2s1	none (no result: HPGD block, 12-hLO inh, IMPase Li cell, PNC assembly inh, ALDH1A1 inh)
Cc1cccc(OCCN2C(=O)C(=O)c3cccc(C)c32)c1	ALDH1A1 inh 0.159µM (no result: IMPase inh)
N#CC(C#N)=C1C=CC=CN1/C(=C\c1ccco1)C(=O)c1ccc(Br)cc1	HPGD block 16µM, ALDH1A1 inh inconclusive
Cc1ccccc1N(CC(=O)O)S(C)(=O)=O	PNC assembly inh -104
CC(C)C[C@@H](CC(=O)N[C@@H](CCCN)CC(=O)N[C@@H]1CCNC[C@H]1C(=O)N[C@H](CC(=O)N[C@@H](CCC(=O)O)CC(=O)O)Cc1c[nH]c2ccccc12)NC(=O)[C@@H]1CCCC[C@H]1N	none (no result: IMPase inh, PNC assembly inh)
CCCOC(=O)c1ccc(NC(=O)c2c(Cl)ccc(Cl)c2OC)cc1	ALDH1A1 inh inconclusive (no result: IMPase inh)
O=C1C[C@H](c2ccccc2)Oc2cc(O)cc(O)c21	none (no result: PNC assembly inh)
N[C@@H](CSCc1ccccc1)C(=O)O	none (no result: IMPase inh, PNC assembly inh)
O=C1c2ccccc2C(=O)c2c1ccc1c(=O)n(C3CCCCC3)[nH]c21	HPGD block 14µM
CCc1nnc(NC(=O)CSc2nc(C3CCCCC3)nc3ccccc23)s1	IMPase inh inconclusive, IMPase Li cell 7.9µM
Cc1cccc(C)c1N1CCN(C(=O)Cn2cncn2)CC1	ALDH1A1 inh 13µM (no result: HPGD block, IMPase inh, 12-hLO inh, PNC assembly inh)
CCOCCCNS(=O)(=O)c1cc(Br)cc2c1N(C(=O)C1CC1)CC2	ALDH1A1 inh 10µM
C[C@@H](O)CCC[C@H](O)/C=C/[C@H]1[C@H](O)CC(=O)[C@@H]1C/C=C\CCCC(=O)O	none (no result: IMPase inh, PNC assembly inh)
COC(=O)[C@@H]1C[C@@H]2CC[C@@H](O)C[C@@H]2N1CC1CCCCC1	ALDH1A1 inh inconclusive (no result: IMPase inh, PNC assembly inh)
CN(Cc1ccc(Cl)s1)C(=O)CCl	ALDH1A1 inh 0.355µM (no result: HPGD block, IMPase inh, 12-hLO inh, PNC assembly inh)
COc1ccccc1-c1nc2s/c(=C\c3cccs3)c(=O)n2n1	none
CCC(=O)Nc1ccc(F)c(Cl)c1	PNC assembly inh -106
O/N=C/c1ccccc1Oc1ccccc1	HPGD block 16µM, ALDH1A1 inh inconclusive
CN1CCCN(S(=O)(=O)c2ccc(Cl)c(Cl)c2)CC1	none (no result: HPGD block, IMPase inh, 12-hLO inh, PNC assembly inh)
Cc1ccc(CNC(=O)CCS(=O)(=O)c2cc(Br)cc3c2N(C(=O)C2CC2)CC3)cc1	none (no result: HPGD block, 12-hLO inh, IMPase Li cell, PNC assembly inh, ALDH1A1 inh)
Cc1cnc(C(=O)OCC(=O)NC23CC4CC(CC(C4)C2)C3)cn1	ALDH1A1 inh 25µM
CCOc1ccc(OCCSc2nc3ccccc3[nH]2)cc1	HPGD block 25µM, PNC assembly inh -92
COC(=O)N1CCC[C@@]2(CCN(c3ccccn3)C2)C1	HPGD block inconclusive, ALDH1A1 inh inconclusive (no result: IMPase inh, PNC assembly inh)
C=CCOc1ccc(/C(O)=C2\C(=O)C(=O)N(CCOC)C2c2cccnc2)cc1 (centres undefined)	IMPase Li cell 10µM, ALDH1A1 inh inconclusive
COc1cccc(-c2cc(=O)c3cc(O)ccc3o2)c1	none (no result: PNC assembly inh)
CCOc1ccc2nc(NC(=O)CN3CCOCC3)sc2c1	none (no result: HPGD block, IMPase inh, 12-hLO inh, PNC assembly inh)
O=C(Nc1ccc(F)cc1)c1ccc(COc2ccccc2)cc1	IMPase Li cell 12.6µM, PNC assembly inh inconclusive (no result: IMPase inh)
Cc1ccccc1-c1nsc(SCC(=O)c2ccc(Cl)cc2)n1	IMPase inh inconclusive
CC1=C(C(=O)Nc2ccc(F)c(F)c2)C(c2cccs2)NC(=S)N1 (centres undefined)	ALDH1A1 inh 0.631µM (no result: IMPase inh)
Cc1noc(C)c1-c1nc(N2CCNCC2)c2ccccc2n1	none (no result: IMPase inh, PNC assembly inh)
Cc1c(C(=O)OC2CCCC2)[nH]c2c1C(=O)CC(c1ccco1)C2 (centres undefined)	IMPase inh inconclusive, PNC assembly inh -108, ALDH1A1 inh 11µM
O=c1[nH]c(C2CCCN(S(=O)(=O)c3ccccc3)C2)nc2c1nnn2Cc1ccccc1 (centres undefined)	HPGD block 14.1µM, PNC assembly inh inconclusive, ALDH1A1 inh 10µM
C=CCOC(=O)c1[nH]c2c(c1C)C(=O)CC(c1ccco1)C2 (centres undefined)	ALDH1A1 inh inconclusive
COc1c(Cl)ccc(Cl)c1C(=O)OCC(=O)O	ALDH1A1 inh 22µM
Cc1cc(C)c2c(-n3cccc3)c(C(=O)O)sc2n1	ALDH1A1 inh 22.4µM
O=C(CC1N=C2c3ccccc3N=C(SCC(=O)Nc3cccc(C(F)(F)F)c3)N2C1=O)NCc1cccs1 (centres undefined)	none (no result: HPGD block, 12-hLO inh, IMPase Li cell, PNC assembly inh, ALDH1A1 inh)
